An excerpt weighted towards active compounds, which were near 2.9% of everything screened.
a7 integrin act = qHTS for Activators of Integrin-Mediated Alleviation for Muscular Dystrophy | alpha7betagal myoblasts, beta-gal FDG fluorescence, 48 h | Potency, µM (top dose mostly 38.3 µM), inactives show at the highest dose activation, usual class: activators | hit rate 0.064% among 350,000 | AID 624291, 2012;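 also: potency is read from the fitted curve at half-maximal effect; 100% = response of the positive control SU9516; nearly all actives have a fitted effect of over 60% in size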
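Alpha7betagal+/- myoblasts (passage 13) were plated 16-24 hr, then exposed to compounds (1:260 dilution of DMSO stock) for 48 hours at 37C. After MPER lysis, β-galactosidase reporter activity was read as FDG fluorescence (ex 480/em 540) after 30 minutes.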
D3 antag = qHTS of D3 Dopamine Receptor Antagonist: qHTS. max response, negative = inhibition, %. D(3) dopamine receptor (Homo sapiens), P35462. AID 652054, 2013. hit rate 2.5% among 360,000. D3R cells, DiscoveRx beta-arrestin luminescence, antagonist mode; hits give low values; in the data active = max response below about -50%; also: % is scaled to controls: 0 for no effect and ±100 for the full control effect
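Cells expressing the human receptor were seeded at 1500 cells/well, incubated overnight at 37 degrees C in 5% CO2, then exposed to library compounds with dopamine controls for 90 minutes at 37 degrees C before luminescent detection.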
B2AR arrestin = qHTS assay of beta-arrestin-biased ligands of beta2-adrenergic receptor | beta-arrestin recruitment to beta2AR, cell-based reporter | hit rate 0.02% among 330,000 | Beta-2 adrenergic receptor (Homo sapiens), P07550 | Potency, µM (highest dose often 46.1 µM), for the others: top-dose activation, usual class: activators;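 also: potency is read from the fitted curve at half-maximal effect; 0% = DMSO controls and full agonism = EC100 isoproterenol or metaproterenol; nearly all actives have a fitted effect of over 65% in size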
D3 ag = qHTS of D3 Dopamine Receptor Agonist: qHTS | D(3) dopamine receptor (Homo sapiens), P35462 | D3R DiscoveRx beta-arrestin cells, luminescence, 90 min | max activation, % | hit rate 0.58% among 410,000 | AID 652048, 2013; in the data active = max activation above about 30%; also: 0% is about no effect
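Agonist mode: compounds and dopamine controls were applied to plated cells for 90 min at 37 degrees C after an overnight attachment at 1500 cells/well. Luminescent read-out followed 30 - 60 minutes at room temperature with DiscoveRx detection reagent.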
IDH1 R132H inh = qHTS for Inhibitors of mutant isocitrate dehydrogenase 1 (IDH1): qHTS; Isocitrate dehydrogenase [NADP] cytoplasmic (Homo sapiens), O75874; IDH1-R132H enzyme, NADPH consumption, diaphorase/resazurin fluorescence; Potency, µM (series often up to 76.6 µM), for the others: top-dose activity change, negative = inhibition, actives largely listed as inhibitors; hit rate 0.093% among 390,000; AID 602179, 2012; also: potency is read from the fitted curve at half-maximal effect; % is scaled to controls: 0 for no effect and ±100 for the full control effect; nearly all actives have a fitted effect of over 65% in size
Target sequence (O75874 whole entry R132H, stated change not applied): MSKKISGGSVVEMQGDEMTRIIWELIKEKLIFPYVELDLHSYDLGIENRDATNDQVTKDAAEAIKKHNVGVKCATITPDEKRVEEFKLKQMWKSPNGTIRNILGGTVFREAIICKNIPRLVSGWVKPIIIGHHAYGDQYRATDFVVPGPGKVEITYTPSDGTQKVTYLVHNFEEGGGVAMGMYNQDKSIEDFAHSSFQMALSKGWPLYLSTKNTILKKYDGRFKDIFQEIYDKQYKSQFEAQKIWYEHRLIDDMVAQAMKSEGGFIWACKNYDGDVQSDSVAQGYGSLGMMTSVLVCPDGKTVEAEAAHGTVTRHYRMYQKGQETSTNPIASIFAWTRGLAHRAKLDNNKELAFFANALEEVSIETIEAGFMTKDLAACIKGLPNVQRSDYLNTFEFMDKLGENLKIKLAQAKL
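IDH1-R132H (0.5 ug/mL) preincubated 30 min with compound, then NADPH (0.016 mM) and alpha-KG (2 mM) added; 80 min at RT, pH 7.5. Remaining NADPH coupled via diaphorase/resazurin to fluorescence (540/590 nm); concentration-response curves normalized to no-enzyme control.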
* hit, by the source's call; [ ] = remark or other dose. Unless noted, calls follow the shape of the dose curve; as a rule, active = well fitted curve in the direction sought with a large enough effect; inconclusive = small, poorly fitted or top-dose-only effect, or another doubt; inactive = no such curve, though single readings can be large; an effect the other way counts as inactive or inconclusive.

What do the screens show for `CCN1CCC[C@H]1CNC(=O)c1c(OC)ccc(Br)c1OC`?
D3 antag: -54.8*; B2AR arrestin: 0.1%; D3 ag: -78.8; IDH1 R132H inh: 30.0%

What do the screens show for `COc1cccc(-c2c(C(=O)N/N=C/c3sccc3C)nnn2-c2nonc2N)c1`?
a7 integrin act: 5.1%; D3 antag: -3.2; B2AR arrestin: -0.3%; D3 ag: -1.7; IDH1 R132H inh: 35.5%

What do the screens show for `CCn1cnc2c1c(=O)n(CC(=O)Nc1ccc(C(N)=O)cc1)c(=O)n2Cc1ccccc1`?
a7 integrin act: -33.7%; D3 antag: 0.0; B2AR arrestin: 0.2%; D3 ag: -6.5; IDH1 R132H inh: -1.0%

Results for O=C(NC1CCN(Cc2ccc3ccccc3c2)CC1)c1ccccc1 ?
a7 integrin act: 14.7%; D3 antag: -73.8*; B2AR arrestin: 0.7%; D3 ag: -19.3; IDH1 R132H inh: 0.0%

What do the screens show for `Cc1ccc(S(=O)(=O)N2CCC(C(=O)Nc3ccc4c(c3)COC4=O)CC2)cc1`?
a7 integrin act: 13.2%; D3 antag: -65.0*; B2AR arrestin: -0.4%; D3 ag: -1.0; IDH1 R132H inh: 2.0%

Results for CCOc1cc(/C=C/c2ccc3cccc([N+](=O)[O-])c3n2)ccc1O ?
a7 integrin act: -44.4%; D3 antag: inconclusive; B2AR arrestin: -2.0%; D3 ag: -2.8; IDH1 R132H inh: 4.7%

Results for CCOC(=O)c1c(O)c2c(n(Cc3ccco3)c1=O)CCCC2 ?
a7 integrin act: -32.7%; D3 antag: 57.6; B2AR arrestin: -1.2%; D3 ag: 43.6*; IDH1 R132H inh: -2.5%

What do the screens show for `CN(C)C(=S)SC(=S)N(C)C`?
D3 ag: 1.3

What do the screens show for `Oc1ccc(-c2ccccc2)cc1CN1CCCCCC1`?
a7 integrin act: -11.0%; D3 antag: -92.8*; B2AR arrestin: -0.9%; D3 ag: -18.5; IDH1 R132H inh: -11.3%

How did Cc1c(-c2ccc(Cl)cc2)c(=O)oc2c(CN3CCOCC3)c(O)ccc12 do in these assays?
D3 ag: 1.6; IDH1 R132H inh: -3.7%

Results for O=C(COC(=O)C1CCN(S(=O)(=O)c2cccc3cccnc23)CC1)c1ccc(F)cc1 ?
a7 integrin act: 10.4%; D3 antag: -52.4*; B2AR arrestin: -0.2%; D3 ag: 5.5; IDH1 R132H inh: 10.7%

Results for O=C(CN(C(=O)CCC(=O)Nc1ccccn1)c1ccc(F)cc1)NCc1ccc(F)cc1 ?
a7 integrin act: 1.9%; D3 antag: -93.7*; B2AR arrestin: -0.8%; D3 ag: -4.5; IDH1 R132H inh: 8.8%

How did COc1ccc(CCNC(=O)CCCn2c(=O)c3cccn3c3ccc(F)cc32)cc1OC do in these assays?
D3 ag: 8.7; IDH1 R132H inh: -7.1%

Results for Cc1ccc2c(c1)-c1c(c(C(=O)N3CCN(c4cc(C)ccc4C)CC3)nn1C)CS2 ?
D3 ag: 2.0; IDH1 R132H inh: inconclusive

What do the screens show for `COc1ccc([N+](=O)[O-])cc1NC(=O)CCN1CCN(C)CC1`?
a7 integrin act: 11.6%; D3 antag: 5.1; B2AR arrestin: -1.5%; D3 ag: -6.8; IDH1 R132H inh: 6.0%

What do the screens show for `CCCCCc1nn2cc(-c3ccccc3)nc2s1`?
D3 ag: 37.2*; IDH1 R132H inh: 28.3%

Results for S=C(Nc1ccccc1Cl)NC1CCN(Cc2ccccc2)CC1 ?
a7 integrin act: -31.7%; D3 antag: -83.9*; B2AR arrestin: -0.2%; D3 ag: -6.8; IDH1 R132H inh: 2.6%

Results for CN(Cc1ccccc1)C(=O)c1ncn(Cc2ccccc2)c1C(=O)N(C)Cc1ccccc1 ?
a7 integrin act: 27.1%; D3 antag: 46.9; B2AR arrestin: 0.3%; D3 ag: 45.1*; IDH1 R132H inh: 4.3%

Results for CCN1C(=O)[C@@H]2[C@@H](c3ccc(-c4ccc(OC)cc4)c(OC)c3)N3CCCC[C@@]3(C(=O)OC)[C@@H]2C1=O ?
a7 integrin act: -15.5%; D3 antag: -25.3; B2AR arrestin: 4.6%; D3 ag: -5.5; IDH1 R132H inh: -18.5%

What do the screens show for `O=C(NC1CC(=O)N(c2ccc(Cl)cc2)C1)C1CCCCC1` (configuration not stated)?
D3 ag: -40.2; IDH1 R132H inh: -8.2%

How did COc1cccc(CC(=O)Nc2ccc3c(c2)c(=O)n(C)n3-c2ccc(C(C)(C)C)cc2)c1 do in these assays?
D3 antag: -58.3*; D3 ag: -8.0

Results for COCCNC(=O)C1(C)CCCN(Cc2cccc(OC(=O)c3ccccc3)c2)C1 (configuration not stated) ?
D3 antag: 0.0; D3 ag: 0.2

How did OC(COC(c1ccccc1)c1ccccc1)CN1CCc2ccccc2C1 (configuration not stated) do in these assays?
a7 integrin act: -35.7%; D3 antag: -53.9*; B2AR arrestin: 0.6%; D3 ag: -12.0; IDH1 R132H inh: 4.3%

What do the screens show for `CC1=NOC2(C1)N(C)c1ccccc1C2(C)C` (configuration not stated)?
a7 integrin act: -14.8%[7.66 µM]; D3 antag: 10.9; B2AR arrestin: 0.0%; D3 ag: -12.3; IDH1 R132H inh: 6.2%

What do the screens show for `O=C1CN(C(=S)Nc2ccccc2Cl)CCN1`?
a7 integrin act: -21.3%; D3 antag: 4.7; B2AR arrestin: 0.0%; D3 ag: 45.0*; IDH1 R132H inh: 2.8%

Results for COc1ccc([N+](=O)[O-])cc1C(=O)NC1CCN(Cc2ccccc2)CC1 ?
a7 integrin act: -18.8%; D3 antag: -99.6*; D3 ag: -20.4; IDH1 R132H inh: 9.7%

How did CCOC(=O)c1c(CN2CCN(C)CC2)oc2ccc(O)cc12 do in these assays?
a7 integrin act: -5.7%; D3 antag: -54.4*; B2AR arrestin: -0.9%; D3 ag: -2.8; IDH1 R132H inh: -2.6%

What do the screens show for `CCOC(=O)CCNCc1ccc(OC)c(OC)c1`?
a7 integrin act: 0.0%; D3 antag: 2.4; B2AR arrestin: 0.0%; D3 ag: 1.3; IDH1 R132H inh: -12.2%

What do the screens show for `O=C(C(=Cc1ccc(F)cc1)c1ccccc1)c1ccc(O)cc1`?
a7 integrin act: 11.3%; D3 antag: 18.9; D3 ag: 2.6; IDH1 R132H inh: -1.1%

How did O=C(NC1CCN(Cc2ccccc2)CC1)c1ccc(Cl)cc1Cl do in these assays?
a7 integrin act: -25.8%; D3 antag: inconclusive; B2AR arrestin: -0.2%; D3 ag: -21.1; IDH1 R132H inh: 4.0%
